# Most compounds without a hit are left out; they make up all but 18% or so of the library.
# PLK1 PBD block = blocks phosphopeptide binding to human PLK1 polo-box domain; P53350; Plk1 PBD binding of FITC phosphopeptide, fluorescence polarization; 360,000 compounds, 2.8% hits; Potency, µM, usual class: inhibitors; also: series mostly up to about 57 µM; nearly all actives have a fitted effect of over 65% in size
# TDP1 cell noCPT = qHTS for Inhibitors of human tyrosyl-DNA phosphodiesterase 1 (TDP1): qHTS in cells in absence of CPT | DT40 Tdp1-/- hTDP1 cells, no CPT, ATP luminescence, 48 h | Potency, µM (titrated, usually from 46.2 µM), hits mostly inhibitors | 420,000 compounds, 15% hits | AID 686978, 2013; also: nearly all actives have a fitted effect of over 55% in size
#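 Readout: luminescence from CellTiter-Glo after 30 min in the dark at RT. Cells: DT40 Tdp1-/- with stable hTDP1, 400/well. Exposure: compounds alone, ≥48 hr, 37 °C.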
# TDP1 cell CPT = DT40-hTDP1 cell growth loss with CPT. chicken DT40 Tdp1-/-;hTDP1 cells + 20 nM CPT, ATP luminescence, 48 h. Potency, µM (doses to about 46.2 µM), usual class: inhibitors. 420,000 compounds, 12% hits; also: nearly all actives have a fitted effect of over 55% in size
#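 Chicken DT40 Tdp1-/- cells stably complemented with human TDP1 were seeded at 400 cells/well in medium containing 20 nM camptothecin, exposed to pin-transferred compounds, and grown at 37 °C for at least 48 hr. Viability was read as ATP luminescence.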
# VDR inh = inhibitors of human vitamin D receptor; P11473; VDR-SRC2-3 peptide fluorescence polarization, 2 h; Potency, µM, actives largely listed as inhibitors; 400,000 compounds, 0.93% hits
#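 FP read-out; VDR + SRC2-3 coactivator peptide; 23 nl compound by pintool; 2 h RT incubation; reagents held at 4 deg C, protected from light.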
# GCN5L2 inh = blocks human GCN5L2 histone acetyltransferase; Q92830; GCN5L2 HAT assay, ThioGlo1 CoA-SH fluorescence; Potency, µM (doses to about 58.9 µM), actives largely listed as inhibitors; 390,000 compounds, 0.21% hits; AID 504327
# Target sequence (Q92830 whole entry, looked up): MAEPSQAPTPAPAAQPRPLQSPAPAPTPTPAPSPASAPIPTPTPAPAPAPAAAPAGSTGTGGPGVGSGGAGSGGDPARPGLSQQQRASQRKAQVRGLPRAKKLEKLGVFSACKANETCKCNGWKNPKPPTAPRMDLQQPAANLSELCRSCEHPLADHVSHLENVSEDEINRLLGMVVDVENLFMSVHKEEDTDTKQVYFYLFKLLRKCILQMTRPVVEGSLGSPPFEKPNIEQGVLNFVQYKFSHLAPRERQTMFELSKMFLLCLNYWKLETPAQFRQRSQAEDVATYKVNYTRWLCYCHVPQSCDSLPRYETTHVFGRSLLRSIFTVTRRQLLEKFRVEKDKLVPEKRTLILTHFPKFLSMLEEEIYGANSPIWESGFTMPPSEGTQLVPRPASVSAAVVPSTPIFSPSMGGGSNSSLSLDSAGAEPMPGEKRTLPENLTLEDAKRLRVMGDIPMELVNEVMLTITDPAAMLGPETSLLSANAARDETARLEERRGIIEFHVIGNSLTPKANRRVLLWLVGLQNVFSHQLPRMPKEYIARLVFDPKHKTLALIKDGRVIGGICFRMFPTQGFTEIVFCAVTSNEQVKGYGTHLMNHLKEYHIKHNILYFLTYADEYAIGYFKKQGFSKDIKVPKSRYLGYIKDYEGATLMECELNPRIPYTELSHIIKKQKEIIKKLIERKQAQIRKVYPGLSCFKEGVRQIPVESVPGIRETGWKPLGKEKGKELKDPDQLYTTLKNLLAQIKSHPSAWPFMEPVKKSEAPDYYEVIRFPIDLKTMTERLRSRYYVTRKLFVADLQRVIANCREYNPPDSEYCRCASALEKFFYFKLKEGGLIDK
#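 GCN5L2 (20nM final) in 50mM HEPES, 0.1mM EDTA pH 7.5, 0.01% Tween-20 was preincubated 15 min at room temperature with compound, then given ThioGlo1 (50uM), H3(1-25) peptide (75uM) and acetyl-CoA (70uM); CoA-thiol fluorescence (Ex340/Em540) was read at 0 and 20 min.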
# TDP1 inh = inhibitors of human tyrosyl-DNA phosphodiesterase TDP1; recombinant TDP1, AlphaScreen DNA substrate cleavage; Potency, µM (series often up to 130 µM), usual class: inhibitors; Q9NUW8; 350,000 compounds, 0.28% hits; also: nearly all actives have a fitted effect of over 40% in size
#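 Tdp1 1 nM final; 15 min RT w/ cpd; substrate 15 nM, 5 min; beads 10 ug/ml, 10 min; AlphaScreen read. Neg ctrl: no enzyme.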
# Numbers stand for hits; i = inactive; ? = inconclusive; nt = no result given; [ ] = dose if it differs, or a comment. Calls follow the shape of the dose curve; as a rule, active = well fitted curve in the direction sought with a large enough effect; inconclusive = small, poorly fitted or top-dose-only effect, or another doubt; inactive = no such curve, though single readings can be large; an effect the other way counts as inactive or inconclusive.
SMILES,PLK1 PBD block,TDP1 cell noCPT,TDP1 cell CPT,VDR inh,GCN5L2 inh,TDP1 inh
CCOc1ccc(-n2c(O)c(/C=N/NC(=O)C3COc4ccccc4O3)c3ccccc3c2=O)cc1 (stereo unspecified),i,?,i,i,i,i
CCc1ccc(CN(Cc2ccco2)C(=O)COc2ccc(Cl)cc2C)cc1,nt,?,?,i,i,i
Cc1nc2ccccc2nc1N1CCCC1,i,i,i,i,i,i
Cc1occc1-c1nnc(SCC(=O)Nc2nccs2)n1CCc1ccccc1,?,18µM,15µM,i,i,i
O=C(Nc1cc(Cl)cc(Cl)c1)c1ccc(F)c(S(=O)(=O)N2CCN(c3ccccc3F)CC2)c1,nt,7.3µM,5.8µM,i,i,i
Cc1nn(C)c2c1c(C(F)(F)F)cc(=O)n2Cc1ccc(Br)cc1F,nt,i,i,i,i,i
CCOc1ccc(OCCSc2nc3ccccc3[nH]2)cc1,i,21µM,16µM,i,i,i
O=C(Cn1ccc(NC(=O)OCc2ccccc2)nc1=O)NCc1nc2ccccc2[nH]1,i,i,i,?,i,i
Cc1ccc(NC(=O)Cn2nc(C)c3nn(-c4ccc(Cl)cc4)c(C)c3c2=O)cc1C,nt,15µM,?,i,i,i
CCN(CC)c1nc2c(S(=O)(=O)c3cccc(Cl)c3)nnn2c2ccsc12,nt,21µM,8.2µM,i,i,i
Cc1ccc(OC(=O)c2cccc([N+](=O)[O-])c2)c(-n2nc3ccccc3n2)c1,i,i,i,i,i,i
COC(=O)N1CCCCC1c1cc(C(=O)NCc2ccc(Cl)c(Cl)c2)no1 (stereo unspecified),i,?,?,nt,nt,nt
Cc1cccc(N(CC(=O)N(C)Cc2ccccc2)S(=O)(=O)c2ccccc2)c1C,nt,23µM,?,i,i,nt
Cc1cccc(NC(=O)C(=O)NCC2CCCN2S(=O)(=O)c2ccccc2)c1 (stereo unspecified),i,10µM,15µM,i,i,nt
COc1ccccc1NC(=O)c1ccccc1S(=O)(=O)c1ccc([N+](=O)[O-])cc1,i,i,i,i,i,i
CN(NC(=O)c1ccc(Cl)cc1)c1ncc(C(F)(F)F)cc1Cl,i,?,i,i,i,i
CCOC(=O)c1c(C)[nH]c(C)c1C(=O)COC(=O)c1cc2ccccc2cc1OC,i,23µM,?,i,i,i
FC(F)(F)c1ccccc1-c1ccc2ncnc(NCc3cccs3)c2c1,nt,?,23.1µM,i,i,nt
COc1cc(C(c2c(C)[nH][nH]c2=O)c2c(C)[nH][nH]c2=O)cc(Br)c1OC,26.7µM,?,i,?,i,nt
CCOc1ccc(CN(CCc2ccc3c(c2)OCO3)Cc2cc(OC)c(OC)cc2OC)cc1,nt,15µM,?,i,i,i[2.28 µM]
OC(c1ccc(CN2CCCCC2)cc1)c1ncc(-c2ccccc2F)[nH]1 (stereo unspecified),i,i,i,nt,nt,nt
O=S(=O)(c1ccccc1)c1nc(-c2ccccc2F)oc1N1CCOCC1,nt,?,?,i,i,nt
O=S(=O)(c1ccccc1Br)N(Cc1ccccc1)CC(O)COCc1ccccc1 (stereo unspecified),i,?,23.1µM,i,i,i
CCOC(=O)c1ccccc1NC(=O)c1nn(C)c2c1COc1ccccc1-2,nt,i,i,i,i,i
Cc1cccc(NC2=CC(=O)CC(C)(C)C2)c1C,i,i,i,i,i,i
Oc1cc(CNCc2ccccc2)c(O)cc1CNCc1ccccc1,?,13µM,?,i,nt,nt

# High-throughput results (PubChem)
